Compound activity as filed in PubChem BioAssay.
Pf Dd2 growth – qHTS Primary assay for Inhibitors of Plasmodium falciparum Dd2 growth in vitro; Potency, µM (titrated, usually from 28.9 µM), actives largely listed as inhibitors; P. falciparum Dd2 growth, SYBR Green, 72 h; 120,000 compounds, 4.3% hits; active = well fitted inhibition curve with a large enough effect; also: nearly all actives have a fitted effect of over 65% in size
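Infected erythrocytes (Dd2, 0.3% parasitemia, 2.5% hematocrit final) are added to compound in RPMI-1640/Albumax II medium, grown 72 h at 37C in low oxygen, then lysed with saponin/Triton-X containing SYBR Green and read by fluorescence.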
Large screens that a line does not name were inactive; ! = not active in a repeat. Shown is part of a subset that was picked to be rich in hits.

O=C(CN1C(=O)NC2(CCOCC2)C1=O)Nc1ccc2c(c1)OCCO2	none
COc1ccc(CC(=O)N2CC[C@@H](CC(=O)O)[C@@H](CCN3CCC(C(N)=O)CC3)C2)cc1	none
CCOC(=O)C1=C(C)N=C2SC=C(CC(=O)NCC3CCCO3)N2C1c1ccc(Cl)cc1 (stereo unspecified)	Pf Dd2 growth 2.2µM
COc1cc(OC)cc(C(=O)N2CCN(c3cc(-c4ccc(Cl)cc4)[nH]n3)CC2)c1	none
Cc1cccc(C)c1OCCn1c(C2CC(=O)N(Cc3ccc(F)cc3)C2)nc2ccccc21 (stereo unspecified)	Pf Dd2 growth 2.51µM
CCc1ccccc1NC(=O)CN1C(=O)NC2(CCC(C)CC2)C1=O (stereo unspecified)	none
COc1ccc(C(=O)N2CCC3(CC2)CC(OC)CCO3)cn1 (stereo unspecified)	none
Cn1cc(-c2ccncc2)cc1C(=O)NCc1ccc(Cl)cc1	none
CCNC(=O)CCc1c(C)nn(-c2cccc(C)c2)c1Oc1ccccc1C	none
COc1ccccc1C(=O)N1CCC2(CC1)CN(c1ncccn1)CC2CO (stereo unspecified)	none
CCOCCCNC(=O)N1CCC2(CC1)CC(N(C(=O)c1ccccc1)C1CC1)CCO2 (stereo unspecified)	none
CNC(=O)CCn1ncc2cc(OC3CCc4cccc(-c5ccnc(OC)c5)c43)ccc21 (stereo unspecified)	none
Fc1ccc2nc(CO[C@H]3CN(Cc4ccncc4F)C[C@H]3F)[nH]c2c1	none
COc1ccc(-c2[nH]nc3ncc(-c4ccccc4O)nc23)c(C)c1	none
COCCC(=O)N[C@@H]1CN(Cc2ccccc2)C[C@H]1CO	none
c1cnc2[nH]cc(-c3nc4ccncc4[nH]3)c2c1	Pf Dd2 growth 10µM!
CNC(=O)[C@@H]1C[C@H](Oc2cccnc2)CN1C(=O)c1ccco1	none
CNc1ncccc1C(=O)N1CCCN(Cc2ccc(F)cc2)C(C(C)C)C1 (stereo unspecified)	none
COCCCNC(=O)N1CCCCCCNC(=O)[C@@H]2CCCC[C@@H]21	none
CCOc1cccc(-c2noc(-c3ncn4c3COC(c3ccc(F)cc3)C4)n2)c1 (stereo unspecified)	none
O[C@H]1CC[C@@H](Cc2cc(-c3ccccn3)on2)O[C@@H]1CN(Cc1ccccc1)Cc1ccccc1	none
Cc1ccc(Cn2cc(S(=O)(=O)c3cccc(C)c3)c(=O)c3cc(F)c(N4CCOCC4)cc32)cc1	Pf Dd2 growth 10µM
Cc1cc2nc(CO[C@H]3CN(C4CCOCC4)C[C@H]3F)[nH]c2cc1C	none
Cc1ccc(NC(=O)c2c(C)oc3ncnc(N4CCCCC4)c23)c(C)c1	none
CCN(CC)Cc1cnc2c(C(=O)N3CCCCCCC3)cnn2c1	none
CCOc1ccc(CN2C(=O)c3ccccc3Sc3ccc(C(=O)NC4CCC(C)CC4)cc32)cc1 (stereo unspecified)	Pf Dd2 growth 11.2µM
CCC(C)NC(=O)C1COC2(CCN(C(=O)c3ccc(OC)cc3)CC2)N1C(=O)c1ccc(C)cc1 (stereo unspecified)	none
COc1ccc2cc1Nc1ccc(cc1)C[C@H](NCc1ccc(C)o1)C(=O)N(C)[C@H](C(=O)NCCC(C)C)C2	Pf Dd2 growth 1µM
Cc1cccc(C(=O)N2CC(c3nnc(-c4ccncc4)o3)C3(CCOCC3)C2)c1 (stereo unspecified)	none
O=C1CC(c2noc(-c3cc(F)ccc3Cl)n2)CN1c1ccc(F)cc1 (stereo unspecified)	none
Cc1cccc(C(=O)NCc2nnc3cc(-c4nc(C)no4)ccn23)c1	none
CCc1ccc(C(=O)N2CCN(C(=O)c3nnn4c3COC(c3ccc(F)cc3)C4)CC2)cc1 (stereo unspecified)	none
O=C(NCc1cccs1)c1ccc(Cn2c(SCc3ccc(F)cc3)nc3cccnc32)cc1	none
O=C(NCc1ccco1)c1ccc2c(c1)N(Cc1ccc(Cl)cc1)C(=O)c1ccccc1S2	none
COc1ccc(CNC(=O)N2CCC3(CC2)CC(OC)CCO3)cc1 (stereo unspecified)	none
COc1cc(CN2CCN(Cc3cnc(SC)nc3)CC2CCO)cc(OC)c1 (stereo unspecified)	none
COc1ccc(F)cc1-c1cccc(COc2ccc3c(cnn3CC[S+](C)(=O)[O-])c2)c1	none
Cc1ccc(-n2nc(C(=O)N3CCN(c4ccccc4F)CC3)c3c4ccccc4n(C)c3c2=O)cc1	none
Cc1cn2nc(C(=O)NCc3cccc(Cl)c3)cc2c(N2CCCC2)n1	none
O=C(CN1CC2CC(C1)[C@H]1CCCC(=O)N1C2)N1CCN(c2ccccc2)CC1 (stereo partly specified)	none
COC[C@@H]1CN(C(=O)c2ccc(C)nc2)C[C@H]1c1nc(C2CC2)no1	none
CC(C)CN1C(=O)c2cccn2CC1C(=O)NCc1ccc(Cl)cc1 (stereo unspecified)	none
Cc1cc(C)n(-c2nnc(Nc3ccc(C)c(Cl)c3)c3ccccc23)n1	none
CCN1CCN(CCNC(=O)CCC[C@H]2NC[C@@H]3C[C@H]2CN(Cc2ccccc2)C3)CC1	none
CCNC(=O)c1ccc2c(c1)C1(CCN(CC3CC3)C1)CN2Cc1ccccc1 (stereo unspecified)	none
COc1ccc(NC(=O)C2=C(C)Nc3c(C(=O)Nc4ccc(C)cc4)cnn3C2c2cccc(Cl)c2)cc1 (stereo unspecified)	Pf Dd2 growth 3.2µM
CN(Cc1ccc(CN2CCCC(O)(CO)C2)o1)S(C)(=O)=O (stereo unspecified)	none
CNC(=O)C1(C)CN(Cc2ccccc2)Cc2ccc(Nc3ccccc3)nc21 (stereo unspecified)	Pf Dd2 growth 10µM
O=C(Nc1ccccc1)N1CCC(Oc2ccccc2-c2nc(-c3cnccn3)no2)C1 (stereo unspecified)	none
CC(=O)N1C[C@@H](CO)[C@H](NC(=O)c2ccccc2)C1	none
CC(=O)N1CCc2c(sc(NC(=O)CSc3ccccc3)c2-c2nc3ccccc3s2)C1	Pf Dd2 growth 2µM
c1ccc(Nc2cc3c(cn2)CN(Cc2ccn[nH]2)CCN3)cc1	none
CNC(=O)CC1CCOC2(CCN(C(=O)Nc3ccc4c(c3)OCCO4)CC2)C1 (stereo unspecified)	none
CC1(C)[C@H](Cc2cc(-c3ccc(F)cc3)on2)C[C@@H]1NC1CCC1	Pf Dd2 growth 11.2µM
COc1ccccc1NC(=O)CC(c1cc(OC)c(OC)c(OC)c1)N1Cc2ccccc2C1=O (stereo unspecified)	none
CC(C)NC(=O)NC1CC2(CCN(C(=O)c3ccccc3)CC2)c2ccccc21 (stereo unspecified)	none
CCC1=C(c2ccc(C)cc2)S(=O)(=O)N=C1N1CCC(C(=O)NCCc2cccc(OC)c2)CC1	Pf Dd2 growth 7.9µM
CC1=C[C@@H](CNC(=O)c2cccnc2)[C@H](C(C)C)C[C@H]1CC(=O)NCc1ccccn1	none
CCOc1ccc(C(=O)Nc2ccc3nc(Nc4cccc(C(F)(F)F)c4)cc(C)c3c2)cc1OCC	Pf Dd2 growth 3.2µM
CC(C)c1noc(C2CCCN(S(=O)(=O)c3ccc4c(c3)CCC4)CCC(=O)NCC2)n1 (stereo unspecified)	none
CN1CC(=O)N(C2CCNCC2)Cc2c(NCCN3CCOCC3)ncnc21	none
CN1CC(=O)N(c2ccccc2)Cc2c(NCCCc3ccccc3)ncnc21	Pf Dd2 growth 6.31µM
Cc1ccc(CNC(=O)N2CCCCCCNC(=O)[C@@H]3CCCC[C@@H]32)cc1	none
O=C(Cn1cc(C(=O)c2ccco2)c2ccccc21)Nc1ccccc1Cl	none
CCOc1ccc(NC(=O)Cn2ccn3nc(-c4ccc(F)cc4)c(CO)c3c2=O)cc1	none
Cc1ccc(NC(=O)C(=O)NCC(c2cccnc2)N2CCN(Cc3ccccc3)CC2)cc1 (stereo unspecified)	none
CCOc1ccccc1C(=O)NC1CCN(c2cc(-c3ccc(Cl)cc3)[nH]n2)C1 (stereo unspecified)	none
O=c1n(-c2ccc([N+](=O)[O-])cc2)nc2n1CCN(Cc1ccc(C(F)(F)F)cc1)C2	none
COc1ccc(CN[C@@H]2CO[C@H](CNC(=O)CC(C)(C)C)[C@H]2O)cc1	none
